# In PubChem BioAssay (EPA / NIEHS):
# Calls of active or inactive are those of the source. How the source made its calls: active means hit-call score of the fitted dose curve at least 0.9, where 1 is the maximum; inactive means score below 0.9.
# Tests used:
# [1] = ATG_GRE_CIS: Attagene CIS-FACTORIAL HepG2 Assay for human Glucocorticoid Response Elements (GRE) (AID 2282947); details: HepG2 GRE cis-reporter, Attagene multiplex mRNA; actives raise or lower the signal
# In short: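 Reporter transcripts read by RT-PCR with capillary electrophoresis fluorescence after a 24 h chemical exposure of HepG2 cells transiently transfected with multiple cis-element reporter units. Gain or loss fitted against DMSO.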
# [2] = ATG_ISRE_CIS: Attagene CIS-FACTORIAL HepG2 Assay for human Interferon Regulatory Factor 1 (IRF1) binding to an Interferon-Stimulated Response Element (ISRE) (AID 2282948); details: HepG2 ISRE cis-reporter (Attagene), mRNA transcription readout; actives raise or lower the signal
# In short: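 Endogenous transcription factor activity read as reporter transcript abundance via RT-PCR and capillary electrophoresis. HepG2 cells transiently transfected, 24 h chemical exposure. Gain or loss fitted against DMSO baseline.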
# [3] = ATG_M_32_CIS: Attagene CIS-FACTORIAL HepG2 Assay for M32 Transcription Factor (Internal Marker) (AID 2282949); details: HepG2 Attagene cis-factorial M32 reporter, mRNA; actives raise or lower the signal;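 further: background control marker of the multiplexed CIS panel rather than a real target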
# In short: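 HepG2 human liver cells transiently transfected with cis-promoter-driven multiple reporter transcription units, dosed 24 h. Reporter mRNA quantified by RT-PCR, FAM-labelled primer extension, HpaI digest and capillary electrophoresis; bidirectional fit versus DMSO baseline.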
# [4] = ATG_M_06_CIS: Attagene CIS-FACTORIAL HepG2 Assay for M06 Transcription Factor (Internal Marker) (AID 2282950); details: HepG2 Attagene CIS-FACTORIAL M06 internal marker reporter; actives raise or lower the signal
# In short: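 Terse: HepG2, transient MRTU transfection (FuGene 6), 24 h dosing; total RNA, oligo(dT) RT, PCR, FAM label, HpaI cut, capillary electrophoresis; bidirectional fit vs DMSO baseline; background-control endpoint.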
# [5] = molecular target: Hypoxia-inducible factor 1-alpha (Homo sapiens) (UniProt Q16665); assay: ATG_HIF1a_CIS: Attagene CIS-FACTORIAL HepG2 Assay for human Hypoxia Inducible Factor 1 (HIF1A) (AID 2282951); details: HepG2 Attagene cis-factorial HIF1a reporter transcription; actives raise or lower the signal
# Sequence of Hypoxia-inducible factor 1-alpha (Homo sapiens) (Q16665 whole entry, looked up): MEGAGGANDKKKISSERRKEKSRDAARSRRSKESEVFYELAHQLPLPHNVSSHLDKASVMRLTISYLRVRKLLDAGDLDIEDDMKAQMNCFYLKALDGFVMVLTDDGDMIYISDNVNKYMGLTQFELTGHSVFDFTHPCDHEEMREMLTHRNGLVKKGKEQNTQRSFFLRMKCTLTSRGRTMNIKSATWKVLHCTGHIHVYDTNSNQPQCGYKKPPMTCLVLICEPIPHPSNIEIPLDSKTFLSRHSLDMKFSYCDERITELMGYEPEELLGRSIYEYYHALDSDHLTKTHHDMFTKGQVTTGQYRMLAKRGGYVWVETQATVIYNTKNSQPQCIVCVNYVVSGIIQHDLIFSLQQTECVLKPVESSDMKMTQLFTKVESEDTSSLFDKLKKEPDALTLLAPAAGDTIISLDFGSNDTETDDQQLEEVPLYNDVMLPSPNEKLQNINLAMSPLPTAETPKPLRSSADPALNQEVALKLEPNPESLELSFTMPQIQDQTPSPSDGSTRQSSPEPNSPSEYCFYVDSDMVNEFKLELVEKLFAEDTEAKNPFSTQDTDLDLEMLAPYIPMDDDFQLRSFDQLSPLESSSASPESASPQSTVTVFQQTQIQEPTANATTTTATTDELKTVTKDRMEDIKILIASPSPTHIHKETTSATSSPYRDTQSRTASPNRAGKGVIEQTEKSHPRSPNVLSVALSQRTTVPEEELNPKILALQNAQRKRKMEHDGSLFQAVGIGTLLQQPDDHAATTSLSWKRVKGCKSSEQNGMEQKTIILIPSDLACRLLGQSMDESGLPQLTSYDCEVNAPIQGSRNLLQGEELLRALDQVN
# In short: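 After 24 h chemical exposure of reporter-transfected HepG2 cells, reporter cDNA was PCR-amplified, labelled by 6-FAM primer extension (2 min 95 C, 20 s 68 C, 10 min 72 C), HpaI-cut (2 h, 37 C) and analysed by CE.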
# [6] = molecular target: Hepatocyte nuclear factor 6 (Homo sapiens) (UniProt Q9UBC0); assay: ATG_HNF6_CIS: Attagene CIS-FACTORIAL HepG2 Assay for human Hepatocyte Nuclear Factor 6 (HNF6) (AID 2282952); details: HepG2 Attagene cis-factorial HNF6 reporter transcription; actives raise or lower the signal
# Sequence of Hepatocyte nuclear factor 6 (Homo sapiens) (Q9UBC0 whole entry, looked up): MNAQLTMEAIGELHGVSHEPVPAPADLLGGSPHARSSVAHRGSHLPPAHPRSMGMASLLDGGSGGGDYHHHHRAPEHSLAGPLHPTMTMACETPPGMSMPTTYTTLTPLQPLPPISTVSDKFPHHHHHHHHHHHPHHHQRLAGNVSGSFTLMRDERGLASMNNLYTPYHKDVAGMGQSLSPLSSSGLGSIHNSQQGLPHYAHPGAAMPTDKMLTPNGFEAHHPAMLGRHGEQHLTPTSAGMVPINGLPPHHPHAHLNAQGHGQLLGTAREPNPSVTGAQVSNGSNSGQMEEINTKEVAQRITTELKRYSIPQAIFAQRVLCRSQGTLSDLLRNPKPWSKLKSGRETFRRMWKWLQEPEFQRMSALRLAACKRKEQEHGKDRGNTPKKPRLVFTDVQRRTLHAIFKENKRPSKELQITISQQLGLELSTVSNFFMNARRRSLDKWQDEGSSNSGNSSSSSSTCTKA
# In short: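 Endogenous factor activity read in transiently transfected HepG2 via promoter-regulated reporter transcripts. RNA harvested 24 h post-dosing, reverse-transcribed, PCR-amplified, FAM-labelled, HpaI-digested and resolved by capillary electrophoresis; fitted in both directions against DMSO.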
# [7] = molecular target: Heat shock factor protein 1 (Homo sapiens) (UniProt Q00613); assay: ATG_HSE_CIS: Attagene CIS-FACTORIAL HepG2 Assay for human Heat Shock Transcription Factor 1 (HSE) (AID 2282953); details: HepG2 HSE cis-reporter, Attagene RNA transcription; actives raise or lower the signal
# Sequence of Heat shock factor protein 1 (Homo sapiens) (Q00613 whole entry, looked up, the tested form may be a part): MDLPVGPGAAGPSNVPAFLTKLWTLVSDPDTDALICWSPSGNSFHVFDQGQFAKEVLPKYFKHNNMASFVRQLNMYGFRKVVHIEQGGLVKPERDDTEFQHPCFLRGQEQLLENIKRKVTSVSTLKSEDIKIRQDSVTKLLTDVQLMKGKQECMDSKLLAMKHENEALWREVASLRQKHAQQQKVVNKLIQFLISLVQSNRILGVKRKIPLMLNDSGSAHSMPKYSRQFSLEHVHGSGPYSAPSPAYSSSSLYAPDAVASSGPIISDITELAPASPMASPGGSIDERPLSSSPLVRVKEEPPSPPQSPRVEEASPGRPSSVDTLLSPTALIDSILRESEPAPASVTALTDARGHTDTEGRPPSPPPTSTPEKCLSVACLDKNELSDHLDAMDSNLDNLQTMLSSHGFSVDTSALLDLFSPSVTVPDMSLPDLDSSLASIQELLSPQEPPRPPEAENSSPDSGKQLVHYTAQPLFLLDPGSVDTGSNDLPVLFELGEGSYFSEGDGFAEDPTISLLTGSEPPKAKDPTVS
# In short: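 Read-out: fluorescence of reporter-specific RT-PCR fragments separated by capillary electrophoresis. HepG2 carrying transfected cis-element reporter units; 24 h dosing; activity fitted in both directions relative to DMSO baseline.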
# [8] = ATG_PBREM_CIS: Attagene CIS-FACTORIAL HepG2 Assay for human Phenobarbital-responsive Enhancer Module (PBREM) (AID 2282955); details: HepG2 PBREM cis-reporter, Attagene multiplexed transcription; actives raise or lower the signal
# In short: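 Measures endogenous factor action on a phenobarbital-responsive enhancer module. HepG2 transiently carrying cis reporters, 24 h treatment, mRNA read-out by RT-PCR plus capillary electrophoresis.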
# [9] = molecular target: Paired box protein Pax-6 (Homo sapiens) (UniProt P26367); assay: ATG_Pax6_CIS: Attagene CIS-FACTORIAL HepG2 Assay for human Paired Box 6 (PAX6) (AID 2282956); details: HepG2 CIS-FACTORIAL PAX6 reporter transcription, RNA readout; actives raise or lower the signal
# Sequence of Paired box protein Pax-6 (Homo sapiens) (P26367 whole entry, looked up): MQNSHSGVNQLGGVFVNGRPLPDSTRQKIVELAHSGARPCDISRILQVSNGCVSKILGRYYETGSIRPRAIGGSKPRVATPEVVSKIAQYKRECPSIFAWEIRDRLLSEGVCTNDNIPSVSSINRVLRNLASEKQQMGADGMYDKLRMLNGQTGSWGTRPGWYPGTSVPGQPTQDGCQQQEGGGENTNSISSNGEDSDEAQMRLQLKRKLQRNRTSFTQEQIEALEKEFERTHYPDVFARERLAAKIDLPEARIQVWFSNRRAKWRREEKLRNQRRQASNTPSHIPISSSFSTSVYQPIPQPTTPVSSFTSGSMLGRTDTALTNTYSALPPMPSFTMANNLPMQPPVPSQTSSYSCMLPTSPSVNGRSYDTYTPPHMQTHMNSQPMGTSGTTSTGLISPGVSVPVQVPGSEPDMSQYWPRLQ
# In short: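 Read-out is reporter transcript level, measured by RT-PCR with fluorescent primer extension and capillary electrophoresis after 24 h dosing of transfected HepG2 cells. Activity in either direction fitted relative to DMSO control.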
# [10] = ATG_PPRE_CIS: Attagene CIS-FACTORIAL HepG2 Assay for human Peroxisome Proliferator-activated Response Element (PPRE) (AID 2282958); details: HepG2 PPRE cis-element reporter, Attagene transcription factor profiling; actives raise or lower the signal
# In short: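 PPRE activity in HepG2: transient cis-reporter transfection, 24 h compound incubation, reporter mRNA by RT-PCR and CE fluorescence; gain/loss fitted against DMSO.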
# [11] = ATG_RORE_CIS: Attagene CIS-FACTORIAL HepG2 Assay for human RAR-related Orphan Receptor Element (RORE) (AID 2282959); details: HepG2 Attagene cis-factorial RORE reporter, mRNA; actives raise or lower the signal
# In short: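 A 24-hour exposure of transfected HepG2 hepatoma cells precedes RNA isolation and reporter RT-PCR. Labeled products are digested with HpaI and resolved by capillary electrophoresis, with gain or loss of signal scored relative to DMSO.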
# [12] = ATG_Sox_CIS: Attagene CIS-FACTORIAL HepG2 Assay for human SRY-box transcription factor (SOX) (AID 2282960); details: HepG2 Attagene cis-factorial SOX reporter, mRNA; actives raise or lower the signal
# In short: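 HepG2, cis reporter units, 24 h exposure. Reporter mRNA: RT-PCR → FAM labelling → HpaI → CE fluorescence. Bidirectional fit vs DMSO.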
# [13] = molecular target: Transcription factor Sp1 (Homo sapiens) (UniProt P08047); assay: ATG_Sp1_CIS: Attagene CIS-FACTORIAL HepG2 Assay for human Specificity Protein 1 (Sp1) (AID 2282961); details: HepG2 Sp1 cis-reporter transcription, actives raise or lower the signal
# Sequence of Transcription factor Sp1 (Homo sapiens) (P08047 whole entry, looked up, the tested form may be a part): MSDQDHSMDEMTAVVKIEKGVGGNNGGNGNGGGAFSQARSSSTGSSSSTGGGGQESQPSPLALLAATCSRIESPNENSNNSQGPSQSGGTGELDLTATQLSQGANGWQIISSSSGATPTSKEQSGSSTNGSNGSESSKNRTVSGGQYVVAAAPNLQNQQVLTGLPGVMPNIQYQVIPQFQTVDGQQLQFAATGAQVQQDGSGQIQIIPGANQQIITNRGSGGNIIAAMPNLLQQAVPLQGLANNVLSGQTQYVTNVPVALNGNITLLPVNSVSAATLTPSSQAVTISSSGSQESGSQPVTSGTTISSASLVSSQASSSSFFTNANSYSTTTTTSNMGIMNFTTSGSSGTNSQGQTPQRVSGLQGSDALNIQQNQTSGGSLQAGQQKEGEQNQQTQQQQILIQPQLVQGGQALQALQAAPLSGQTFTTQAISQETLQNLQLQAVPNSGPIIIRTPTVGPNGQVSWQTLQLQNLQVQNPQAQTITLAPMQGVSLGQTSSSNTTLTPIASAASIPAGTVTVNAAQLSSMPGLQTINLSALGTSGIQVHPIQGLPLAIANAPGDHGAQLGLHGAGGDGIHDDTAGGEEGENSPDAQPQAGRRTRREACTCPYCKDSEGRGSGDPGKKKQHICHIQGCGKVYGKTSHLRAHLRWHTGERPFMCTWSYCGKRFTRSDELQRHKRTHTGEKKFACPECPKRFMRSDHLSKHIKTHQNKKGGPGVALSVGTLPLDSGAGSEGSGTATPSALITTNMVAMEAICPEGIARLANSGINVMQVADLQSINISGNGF
# In short: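 Liver-derived HepG2 cells, cis-element reporter library, 24 h treatment; RNA isolated, cDNA amplified with reporter-specific primers, FAM-labeled fragments sized on capillary analyzer. DMSO baseline, bidirectional curve fit.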
# [14] = ATG_SREBP_CIS: Attagene CIS-FACTORIAL HepG2 Assay for human Sterol Regulatory Element Binding (SREBP) (AID 2282962); details: HepG2 Attagene cis-factorial SREBP reporter, mRNA; actives raise or lower the signal
# In short: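 Endogenous SREBP activity read as cis-element-driven reporter transcript in transiently transfected HepG2, 24 h post-dosing; quantified via RT-PCR plus capillary electrophoresis of fluorescent fragments. Gain or loss of signal fitted relative to DMSO baseline.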
# [15] = molecular target: Signal transducer and activator of transcription 3 (Homo sapiens) (UniProt P40763); assay: ATG_STAT3_CIS: Attagene CIS-FACTORIAL HepG2 Assay for human Signal Transducer and Activator of Transcription 3 (STAT3) (AID 2282963); details: HepG2, Attagene cis-factorial STAT3 reporter transcription; actives raise or lower the signal
# Sequence of Signal transducer and activator of transcription 3 (Homo sapiens) (P40763 whole entry, looked up): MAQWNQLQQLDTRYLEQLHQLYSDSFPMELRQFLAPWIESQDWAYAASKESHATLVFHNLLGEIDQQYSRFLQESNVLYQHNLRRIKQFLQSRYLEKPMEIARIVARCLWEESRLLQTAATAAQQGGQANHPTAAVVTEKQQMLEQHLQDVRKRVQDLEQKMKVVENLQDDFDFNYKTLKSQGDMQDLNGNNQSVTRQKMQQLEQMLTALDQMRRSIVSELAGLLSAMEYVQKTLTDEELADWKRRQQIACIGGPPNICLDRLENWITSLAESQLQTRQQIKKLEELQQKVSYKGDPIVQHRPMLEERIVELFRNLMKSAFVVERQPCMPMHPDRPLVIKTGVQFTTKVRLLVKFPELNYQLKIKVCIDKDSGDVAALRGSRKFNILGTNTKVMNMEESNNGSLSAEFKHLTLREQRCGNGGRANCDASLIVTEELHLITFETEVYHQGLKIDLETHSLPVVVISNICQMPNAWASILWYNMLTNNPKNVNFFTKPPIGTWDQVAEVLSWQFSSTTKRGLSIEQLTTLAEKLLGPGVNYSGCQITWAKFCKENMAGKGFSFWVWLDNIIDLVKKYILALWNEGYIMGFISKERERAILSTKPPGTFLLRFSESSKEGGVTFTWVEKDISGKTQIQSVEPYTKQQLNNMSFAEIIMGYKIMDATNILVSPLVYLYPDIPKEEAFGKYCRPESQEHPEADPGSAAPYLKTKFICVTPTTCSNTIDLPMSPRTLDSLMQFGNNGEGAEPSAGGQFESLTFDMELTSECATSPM
# In short: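 Readout is reporter transcript quantified by RT-PCR and capillary electrophoresis, with 6-FAM primer extension and HpaI digestion. Total RNA is taken 24 h after dosing transiently transfected HepG2 carrying cis-regulated reporter units. Bidirectional fit against DMSO.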
# [16] = ATG_TA_CIS: Attagene CIS-FACTORIAL HepG2 Assay for human TA Basal Promoter (AID 2282964); details: HepG2 Attagene CIS-factorial TA basal promoter reporter; actives raise or lower the signal
# In short: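 Transfected HepG2, 24 h compound exposure; RNA → RT-PCR → FAM primer extension → HpaI cut → CE fluorescence. Gain/loss-of-signal fitted against DMSO negative control. Background-control readout.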
# [17] = ATG_TCF_b_cat_CIS: Attagene CIS-FACTORIAL HepG2 Assay for human T-Cell-Factor with beta-catenin (TCF/b-cat) (AID 2282965); details: HepG2 TCF/beta-catenin cis-reporter transcription, actives raise or lower the signal
# In short: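 Endogenous TCF/LEF activity read as reporter transcript level via RT-PCR and capillary electrophoresis fluorescence in transfected HepG2, 24 h exposure; gain or loss of signal fitted against DMSO controls.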
# [18] = ATG_MRE_CIS: Attagene CIS-FACTORIAL HepG2 Assay for human Metal Responsive Element (MRE) (AID 2282954); details: HepG2 MRE cis-reporter transcription, Attagene multiplex; actives raise or lower the signal
# In short: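 Endogenous MRE-dependent transcription read as reporter mRNA in transiently transfected human HepG2 cells at 24 h. RNA reverse-transcribed, PCR-amplified, labelled and resolved by capillary electrophoresis; gain or loss relative to DMSO.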
# [19] = ATG_PXRE_CIS: Attagene CIS-FACTORIAL HepG2 Assay for human Pregnane X Receptor Element (PXRE) (AID 2282957); details: HepG2 Attagene CIS-FACTORIAL PXRE reporter, mRNA; actives raise or lower the signal
# In short: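 Reporter transcripts under endogenous PXR-responsive cis-regulation quantified from total RNA of transfected HepG2 cells 24 h post-dosing, via RT-PCR with fluorescent primer extension and capillary electrophoresis. Gain or loss of signal fitted against DMSO baseline.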
# [20] = molecular target: Bile acid receptor (Homo sapiens) (UniProt Q96RI1); assay: ATG_IR1_CIS: Attagene CIS-FACTORIAL HepG2 Assay for human Nuclear Receptor Subfamily 1 Group H Member 4 (NR1H4), IR1 submotif (AID 2282946); details: IR1 reporter transcription, actives raise or lower the signal
# Sequence of Bile acid receptor (Homo sapiens) (Q96RI1 whole entry, looked up): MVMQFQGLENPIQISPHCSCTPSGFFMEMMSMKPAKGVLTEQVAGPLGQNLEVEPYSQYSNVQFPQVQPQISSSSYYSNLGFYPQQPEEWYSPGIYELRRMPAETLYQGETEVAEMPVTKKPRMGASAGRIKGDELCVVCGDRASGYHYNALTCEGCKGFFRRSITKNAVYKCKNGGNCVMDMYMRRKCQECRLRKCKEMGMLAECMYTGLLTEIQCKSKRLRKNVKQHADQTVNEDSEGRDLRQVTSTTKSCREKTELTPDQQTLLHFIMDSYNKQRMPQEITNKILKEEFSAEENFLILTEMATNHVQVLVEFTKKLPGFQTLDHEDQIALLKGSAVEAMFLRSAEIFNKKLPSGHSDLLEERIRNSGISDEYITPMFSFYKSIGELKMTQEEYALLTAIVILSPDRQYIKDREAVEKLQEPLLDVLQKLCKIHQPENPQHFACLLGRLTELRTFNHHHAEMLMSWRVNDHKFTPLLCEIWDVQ
# In short: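 HepG2 cells transiently transfected with multiplexed cis-element reporter units read endogenous transcription factor activity. After 24 h compound exposure, reporter mRNA was quantified by RT-PCR, fluorescent labelling, HpaI digestion and capillary electrophoresis; bidirectional fitting versus DMSO baseline.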
structure (smiles),measurement,setting,value
Cc1ccccc1C(=O)Nc1cccc(OC(C)C)c1,outcome,[1],inactive
same,outcome,[2],inactive
same,outcome,[3],inactive
same,outcome,[4],inactive
same,outcome,[5],inactive
same,outcome,[6],inactive
same,outcome,[7],inactive
same,outcome,[8],inactive
same,outcome,[9],inactive
same,outcome,[10],inactive
same,outcome,[11],inactive
same,outcome,[12],inactive
same,outcome,[13],inactive
same,outcome,[14],inactive
same,outcome,[15],inactive
same,outcome,[16],inactive
same,outcome,[17],inactive
O=c1[nH]c(=O)[nH]c(=O)[nH]1,outcome,[1],inactive
same,outcome,[2],inactive
same,outcome,[3],inactive
same,outcome,[4],inactive
same,outcome,[5],inactive
same,outcome,[6],inactive
same,outcome,[7],inactive
same,outcome,[18],inactive
same,outcome,[8],inactive
same,outcome,[9],inactive
same,outcome,[19],inactive
same,outcome,[10],inactive
same,outcome,[11],inactive
same,outcome,[12],inactive
same,outcome,[13],inactive
same,outcome,[14],inactive
same,outcome,[15],inactive
same,outcome,[16],inactive
same,outcome,[17],inactive
Cc1ccc2ccccc2c1C,outcome,[1],inactive
same,outcome,[2],inactive
same,outcome,[3],inactive
same,outcome,[4],inactive
same,outcome,[5],inactive
same,outcome,[7],inactive
same,outcome,[18],inactive
same,outcome,[8],inactive
same,outcome,[9],inactive
same,AC50,[19],10.1 µM (active)
same,outcome,[10],inactive
same,outcome,[11],inactive
same,outcome,[12],inactive
same,outcome,[13],inactive
same,outcome,[14],inactive
same,outcome,[15],inactive
same,outcome,[17],inactive
ClC(Cl)=C(Cl)C(Cl)=C(Cl)Cl,AC50,[1],165 µM (active)
same,AC50,[2],100 µM (active)
same,outcome,[4],inactive
same,outcome,[5],inactive
same,outcome,[6],inactive
same,AC50,[7],144 µM (active)
same,AC50,[18],152 µM (active)
same,outcome,[9],inactive
same,AC50,[19],130 µM (active)
same,outcome,[10],inactive
same,outcome,[11],inactive
same,outcome,[12],inactive
same,AC50,[13],160 µM (active)
same,AC50,[14],156 µM (active)
same,outcome,[15],inactive
same,outcome,[16],inactive
same,AC50,[17],40.4 µM (active)
O=S(=O)(c1ccc(Cl)cc1)c1ccc(Cl)cc1,outcome,[1],inactive
same,outcome,[2],inactive
same,outcome,[3],inactive
same,outcome,[4],inactive
same,outcome,[5],inactive
same,outcome,[6],inactive
same,outcome,[7],inactive
same,AC50,[18],101 µM (active)
same,outcome,[9],inactive
same,AC50,[19],4.46 µM (active)
same,outcome,[10],inactive
same,outcome,[11],inactive
same,outcome,[12],inactive
same,outcome,[14],inactive
same,outcome,[15],inactive
same,outcome,[16],inactive
same,outcome,[17],inactive
CCOP(=S)(OCC)SCCS(=O)(=O)CC,outcome,[20],inactive
same,outcome,[2],inactive
same,outcome,[4],inactive
same,outcome,[5],inactive
same,outcome,[6],inactive
same,outcome,[7],inactive
same,outcome,[18],inactive
same,outcome,[9],inactive
same,AC50,[19],11.5 µM (active)
same,outcome,[10],inactive
same,outcome,[11],inactive
same,outcome,[12],inactive
same,outcome,[14],inactive
same,outcome,[15],inactive
same,outcome,[16],inactive
same,outcome,[17],inactive
O=P(O)(O)CN(CP(=O)(O)O)CP(=O)(O)O,outcome,[1],inactive
same,outcome,[2],inactive
same,outcome,[4],inactive
same,outcome,[5],inactive
same,outcome,[6],inactive
same,outcome,[7],inactive
same,outcome,[18],inactive
same,outcome,[9],inactive
same,outcome,[10],inactive
same,outcome,[11],inactive
same,outcome,[12],inactive
same,outcome,[13],inactive
same,outcome,[14],inactive
same,outcome,[15],inactive
same,outcome,[16],inactive
same,outcome,[17],inactive
CC(C)OC(=O)Nc1ccccc1,outcome,[2],inactive
same,outcome,[3],inactive
same,outcome,[4],inactive
same,outcome,[5],inactive
same,outcome,[6],inactive
same,outcome,[7],inactive
same,outcome,[8],inactive
same,outcome,[9],inactive
same,AC50,[19],100 µM (active)
same,outcome,[11],inactive
same,outcome,[12],inactive
same,outcome,[14],inactive
same,outcome,[15],inactive
same,outcome,[16],inactive
same,outcome,[17],inactive
